A selection: hits, their analogues and other compounds. The true share with any hit is near 1.8%.
GSTO1 inh = inhibitors of recombinant GSTO1, primary screen, counter-screen for RBBP9 inhibitor project, biochemical, fluorescence polarization. Glutathione S-transferase omega-1 (Homo sapiens), P78417. activity-based probe fluorescence polarization. inhibition, % at 5.96 µM. 300,000 tested, 1.1% active. AID 1974, 2009;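 active means inhibition above the campaign mean inhibition plus 3 SD, cut at about 35% in these data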;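 further: 0% = GSTO1-1 with DMSO and 100% = wells lacking GSTO1-1 enzyme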
LYPLA1 counter = LYPLA1 inhibitors, primary screen, counter-screen for PME1 inhibitor project, biochemical, fluorescence polarization, FP-Rh probe ABPP. Acyl-protein thioesterase 1 (Homo sapiens), O75608. recombinant LYPLA1. inhibition, % at 5.9 µM. 320,000 tested, 0.16% active. AID 2174, 2009;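 active means inhibition above the mean of all tested compounds plus 3 SD, set per campaign, cut at about 14% in these data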;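 further: inhibitors block serine hydrolase probe labeling of LYPLA1 so polarization falls; 0% = enzyme with DMSO and 100% = wells lacking LYPLA1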
PAD4 FP inh = human PAD4 inhibitors, primary screen, biochemical, fluorescence polarization, 1536-well format | recombinant PAD4, RCA probe fluorescence polarization | Protein-arginine deiminase type-4 (Homo sapiens), Q9UM07 | inhibition, % at 6.36 µM | 330,000 tested, 0.41% active;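 active means percent inhibition above a cutoff equal to the mean of all tested compounds plus 3 SD, cut at about 15% in these data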;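 further: 0% = PAD4 with RCA probe and DMSO and 100% = probe without PAD4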
Target sequence (Q9UM07 whole entry, looked up): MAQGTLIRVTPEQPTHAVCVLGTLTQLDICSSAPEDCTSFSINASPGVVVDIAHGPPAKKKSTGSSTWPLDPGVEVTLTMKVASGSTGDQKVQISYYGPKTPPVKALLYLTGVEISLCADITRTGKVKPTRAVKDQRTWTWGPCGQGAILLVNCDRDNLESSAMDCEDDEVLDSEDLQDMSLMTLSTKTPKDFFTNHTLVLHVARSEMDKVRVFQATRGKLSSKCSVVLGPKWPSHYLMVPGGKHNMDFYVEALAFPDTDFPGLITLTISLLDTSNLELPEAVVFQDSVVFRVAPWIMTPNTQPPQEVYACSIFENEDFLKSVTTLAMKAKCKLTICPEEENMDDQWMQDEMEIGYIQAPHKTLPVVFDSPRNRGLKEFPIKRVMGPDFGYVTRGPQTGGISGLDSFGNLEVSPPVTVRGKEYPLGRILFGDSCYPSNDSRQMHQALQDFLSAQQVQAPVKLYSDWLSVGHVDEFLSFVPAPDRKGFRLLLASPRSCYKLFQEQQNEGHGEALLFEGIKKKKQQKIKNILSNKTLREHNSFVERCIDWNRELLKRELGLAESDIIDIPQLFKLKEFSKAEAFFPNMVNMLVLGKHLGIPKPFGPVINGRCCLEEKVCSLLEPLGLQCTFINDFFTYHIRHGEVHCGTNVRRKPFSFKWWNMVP
PME-1 inh = PME-1 inhibitors via competitive probe labeling, primary screen, biochemical, fluorescence polarization, FP-Rh probe, HTS | inhibition, % at 5.9 µM | recombinant PME-1 | 320,000 tested, 0.53% active | Protein phosphatase methylesterase 1 (Homo sapiens), Q9Y570;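 active means inhibition above the campaign mean of all compounds plus 3 SD, cut at about 26% in these data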;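 further: competitive labeling of PME-1 active site by serine hydrolase directed probe; 0% = PME-1 with DMSO and 100% = wells lacking PME-1 enzyme; inhibitors block probe labeling so polarization falls and inhibition rises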
Fam108B counter = mouse Fam108B serine hydrolase inhibitors, primary screen, counter-screen for RBBP9 inhibitor project, biochemical, fluorescence polarization. recombinant Fam108B, FP-Rh probe fluorescence polarization. inhibition, % at 9.51 µM. 300,000 tested, 0.33% active;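 active means inhibition above the screen mean inhibition plus 3 SD, computed separately per campaign, cut at about 18% in these data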;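 further: inhibitors lower polarization as less probe binds the enzyme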
LYPLA2 counter = LYPLA2 inhibitors, primary screen, counter-screen for PME1 inhibitor project, biochemical, fluorescence polarization, FP-Rh probe ABPP | Acyl-protein thioesterase 2 (Homo sapiens), O95372 | recombinant LYPLA2 | inhibition, % at 5.9 µM | 320,000 tested, 0.38% active | AID 2177, 2009;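 active means inhibition above the screen-wide mean plus 3 SD, limit set per campaign, cut at about 26% in these data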;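 further: 0% = LYPLA2 with DMSO and 100% = wells lacking LYPLA2 enzyme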
Fam108b inh conf = mouse Fam108b serine hydrolase inhibitors, confirmation, counter-screen for RBBP9 inhibitor project, biochemical, fluorescence polarization, triplicate; AID 1978, 2009; recombinant Fam108b, FP-Rh probe fluorescence polarization; inhibition, % at 9.51 µM; shares compounds with Fam108B counter; 930 tested, 44% active;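 active means inhibition above a limit from the primary screen, the mean over all compounds plus 3 SD, cut at about 19% in these data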;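 further: 0% = median of active Fam108b wells and 100% = catalytically dead S170A mutant; inhibitors free the probe so polarization falls as inhibition rises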
Fam108b inh = inhibition of mouse Fam108b by HTS hits, late-stage follow-up, biochemical, gel-based ABPP, soluble recombinant form. inhibition, % at 20 µM. AID 588649, 2011. shares compounds with Fam108B counter. fluorophosphonate probe. 260 tested, 44% active; in the data active means inhibition above about 40%
GSTO1 inh conf = GSTO1 inhibitor hit confirmation, counter-screen for RBBP9 inhibitor project, biochemical, fluorescence polarization, triplicate. shares compounds with GSTO1 inh. recombinant GSTO1, probe fluorescence polarization. inhibition, % at 5.96 µM. 2,400 tested, 54% active. AID 2176, 2009;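 active means inhibition above the primary screen's cutoff, its mean inhibition plus 3 SD, cut at about 35% in these data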;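 further: loss of polarization as inhibitors block binding of rhodamine sulfonate ester activity probe; 0% = GSTO1 with DMSO and 100% = wells lacking GSTO1 enzyme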
LYPLA1 conf = LYPLA1 inhibitors, retest, confirmation, counter-screen for PME1 inhibitor project, biochemical, fluorescence polarization, FP-Rh probe ABPP. AID 2233, 2010. recombinant LYPLA1. 480 tested, 69% active. inhibition, % at 5.9 µM. shares compounds with LYPLA1 counter;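 active means mean inhibition across replicates above the hit cutoff set in the primary screen, cut at about 15% in these data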;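 further: loss of FP-Rh probe labeling of LYPLA1 seen as lower polarization; 0% = LYPLA1 with DMSO and 100% = wells lacking LYPLA1 enzyme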
* hit, by the source's call.

What do the screens show for `OC(COc1ccc(Br)cc1)CN1CCN(c2ccccc2)CC1` (stereo unspecified)?
GSTO1 inh: 1; LYPLA1 counter: 2; PAD4 FP inh: -7; PME-1 inh: -5; Fam108B counter: -3; LYPLA2 counter: 6

Results for Cc1c(C(=O)N2CCCCC2C)sc2nc3n(c(=O)c12)CCC3 (stereo unspecified) ?
GSTO1 inh: 2; LYPLA1 counter: -4; PAD4 FP inh: -1; PME-1 inh: 6; Fam108B counter: -1; LYPLA2 counter: -3

How did COc1cc(N=Nc2cccc(S(N)(=O)=O)c2)c2ccccc2c1N do in these assays?
GSTO1 inh: -7; LYPLA1 counter: 14*; PAD4 FP inh: -11; PME-1 inh: 30*; Fam108B counter: 34*; LYPLA2 counter: 18; Fam108b inh conf: 14; LYPLA1 conf: -3

Results for Cc1nc(S/C(=C/c2ccc(-c3cc(Cl)ccc3C)o2)C(=O)O)n[nH]1 ?
GSTO1 inh: 3; LYPLA1 counter: 26*; PAD4 FP inh: 0; PME-1 inh: 34*; Fam108B counter: 25*; LYPLA2 counter: 15; Fam108b inh conf: 18*; LYPLA1 conf: 28*

Results for CC(CCc1ccccc1)NC(=O)CCCn1ncn2c(cc3occc32)c1=O (stereo unspecified) ?
GSTO1 inh: -1; LYPLA1 counter: 1; PAD4 FP inh: -1; PME-1 inh: 0; Fam108B counter: -1; LYPLA2 counter: 2

Results for COc1cc(OC)c(OC)cc1/C=N/Nc1nc2ccccc2[nH]1 ?
GSTO1 inh: 8; LYPLA1 counter: 1; PAD4 FP inh: 3; PME-1 inh: -19; Fam108B counter: 11; LYPLA2 counter: -2

What do the screens show for `CC1=NN(c2ccccc2)C(=O)/C1=C/c1c(O)n(-c2ccc(F)c(Cl)c2)[nH]c1=O`?
GSTO1 inh: -49; LYPLA1 counter: 26*; PAD4 FP inh: -2; PME-1 inh: 68*; Fam108B counter: 67*; LYPLA2 counter: 14; Fam108b inh conf: 65*; Fam108b inh: 0; LYPLA1 conf: 14

What do the screens show for `C/C(=N\NC(=O)c1cccc(O)c1)c1ccc(NC(=O)Cc2ccccc2)cc1`?
GSTO1 inh: -3; LYPLA1 counter: -3; PAD4 FP inh: 0; PME-1 inh: 4; Fam108B counter: -7; LYPLA2 counter: -6

What do the screens show for `O=C(N/N=C/c1cc(Cl)c(O)c(Cl)c1)c1cc2c(ccc3ccccc32)o1`?
GSTO1 inh: 37*; LYPLA1 counter: 24*; PAD4 FP inh: -2; PME-1 inh: 57*; Fam108B counter: 37*; LYPLA2 counter: 7; Fam108b inh conf: 52*; LYPLA1 conf: 9

How did O=C(CSC1=NCCS1)NC(NC(=O)CSC1=NCCS1)c1ccccc1 do in these assays?
GSTO1 inh: -27; LYPLA1 counter: 5; PAD4 FP inh: -2; PME-1 inh: -3; Fam108B counter: 3; LYPLA2 counter: 2

How did Cc1ccc(C(=O)N/N=C/c2ccc(-c3ccc(Br)cc3[N+](=O)[O-])o2)o1 do in these assays?
GSTO1 inh: 66*; LYPLA1 counter: 18*; PAD4 FP inh: 0; PME-1 inh: 53*; Fam108B counter: 19*; LYPLA2 counter: 21; Fam108b inh conf: -5; GSTO1 inh conf: 17; LYPLA1 conf: -3

Assay outcomes as filed in PubChem BioAssay.
